High-throughput results (PubChem BioAssay)
HCV inh: HCV inhibition; Huh7.5.1 HCVcc-Cre infection, luciferase reporter, 44 h; AID 651820; hit rate 3.4% among 340,000; Potency, µM (titrated, usually from 41.8 µM), hits mostly inhibitors
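Whole-lifecycle infectious HCVcc-Cre system; cells 1,000/well, compound then virus (~0.5 moi) added 4 h after plating, 44 h culture. Luciferase read 15 sec following 15 min substrate incubation, room temp.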
AMA1-RON2 inh: disrupts binding of P. falciparum AMA1 to RON2; AlphaScreen AMA1-biotinylated RON2 peptide binding; Potency, µM (doses to about 58.2 µM), actives largely listed as inhibitors; hit rate 0.2% among 360,000; AID 720542; note: nearly all actives have a fitted effect of over 45% in size
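AMA1 (3D7) with his tag at 25 nM final met compounds first, then biotinylated RON2 peptide at 25 nM; detection used donor plus acceptor beads, 10 µg/mL apiece, read by AlphaScreen after 30 min at room temperature.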
Pf growth 48h: P. falciparum growth inhibition at 48 hours (one generation); AID 504832; P. falciparum luciferase growth in erythrocytes, 48 h; hit rate 5.9% among 310,000; Potency, µM (top dose mostly 28.7 µM), usual class: inhibitors
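Luciferase-expressing P. falciparum in infected erythrocytes (2% hematocrit, 0.1% parasitemia final) in RPMI 1640/0.5% Albumax were exposed to compound for 48 hours at 37 C, 5% CO2; growth read as luminescence.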
Pf growth 96h: P. falciparum growth inhibition at 96 hour, primary screen for plastid delayed-death inhibitors; hit rate 6.9% among 320,000; Potency, µM (highest dose often 28.7 µM), actives largely listed as inhibitors; P. falciparum luciferase reporter growth, 96 h; AID 504834
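P. falciparum expressing integrated firefly luciferase grown in erythrocytes (2% hematocrit, 0.05% parasitemia final) with compounds for 96 hours at 37 C, 5% CO2. Growth inhibition read as loss of luminescence after adding luciferase detection reagent.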
Hits are given with their value; - = inactive; ? = inconclusive; . = not tested or not shown; [ ] = dose if it differs, or a comment. Most compounds without a hit are left out; they make up all but 11% or so of the library. Calls come from the whole dose curve; as a rule, active = well fitted curve in the direction sought with a large enough effect; inconclusive = small, poorly fitted or top-dose-only effect, or another doubt; inactive = no such curve, though single readings can be large; an effect the other way counts as inactive or inconclusive.

SMILES	HCV inh	AMA1-RON2 inh	Pf growth 48h	Pf growth 96h
CCN(CC)c1ccc(/C=N/N2CC(=O)NC2=S)cc1	-	-	?	3.7µM
CC(=O)Nc1nc(C)c(-c2csc(Nc3ccccn3)n2)s1	10µM	-	-	?
O=C(c1cc(-c2ccccc2)nc2ccccc12)N1CCN(c2ccccn2)CC1	-	-	-	-
O=C(Nc1ccc([N+](=O)[O-])cc1NC(=O)c1ccccc1)c1ccccc1	-	-	.	.
COC(=O)[C@]1(C)N[C@H](CN(C)C(=O)Nc2ccc(C)cc2)[C@@H]2C(=O)N(Cc3ccccc3)C(=O)[C@@H]21	2.8µM	-	.	.
CC(=O)Nc1ccc(S(=O)(=O)N2CCN(S(=O)(=O)c3ccccc3)CC2)cc1	-	-	?	?
O=C(CNC(=S)NC(=O)c1ccco1)c1ccccc1	-	-	-	-
Cc1ccc2nc(SCC(=O)Nc3cc(C)on3)nc(=O)n2c1	-	-	?	-
COCCNC(=O)C1(C)CCN(C(=O)c2ccc3sccc3c2)C1 (centres undefined)	.	-	.	.
COc1ccc2[nH]c(=O)c(CN(Cc3ccc4c(c3)OCO4)C(C)=O)cc2c1	-	-	-	?
O=C(/C=C/c1ccco1)Nc1ccc(Oc2ccc(Cl)cc2)cc1	8.9µM	-	8.3µM	-
O=C(OCCCOC(=O)c1ccc(O)cc1)c1ccc(O)cc1	-	-	-	?
CC(C)n1ncc2c(C(=O)N3CCN(Cc4ccc(Br)s4)CC3)cc(C3CC3)nc21	10µM	-	4.1µM	12µM
CN(C)[C@@H]1CCC[C@@H]1OC(=O)C(c1ccccc1)c1ccccc1	-	-	-	-
COc1ccc(CCNc2nc(N3CCOCC3)nc(N3CCOCC3)n2)cc1OC	?	-	-	-
Cc1ccc(NC(=O)COc2ccccc2CNC(C)(C)CC(C)(C)C)cc1	?	-	7.4µM	.
COc1ccc(NS(=O)(=O)c2cc(NC(=O)Cc3c(F)cccc3Cl)ccc2OC)cc1	13µM	-	5.9µM	?
Cc1cc(C)c(C)c(S(=O)(=O)N[C@@H](C)C(=O)OCC(N)=O)c1C	-	-	-	-
COc1ccc(-c2csc(NC(=S)NC(=O)/C=C/c3ccco3)n2)cc1Br	-	-	10.4µM	?
CCOC(=O)c1sc(N(Cc2ccccc2)C(=O)COC(=O)c2ccccc2O)nc1C	-	-	-	-
Cc1cccc2c(N)c3c(nc12)CCCC3 (tested in a mixture with another compound)	?	-	4.7µM	?
COc1ccccc1-[n+]1c(C)cc(/C=C2\Sc3ccccc3N2C)cc1C	?	-	0.93µM	0.59µM
CC1Cc2c([nH]c3ccccc23)C(=O)N1 (centres undefined)	?	-	-	9.3µM
COc1cc2[nH]c(=S)nc(NCCc3ccc(C)cc3)c2cc1OC	-	-	2.6µM	-
CNC[C@@H](C)NC[C@@H](Cc1ccccc1)NCCc1ccccc1	?	-	?	2.9µM
SMILES	HCV inh	AMA1-RON2 inh	Pf growth 48h	Pf growth 96h
Cc1nc2ccccc2c(=O)[nH]1	-	-	.	.
CC(=O)NC(c1ccc(Cl)cc1Cl)c1ccc2cccnc2c1O (centres undefined)	5.6µM	-	4.1µM	-
Cc1ccc(C)c(/C(O)=C2\C(=O)C(=O)N(CCCN3CCOCC3)C2c2cccnc2)c1 (centres undefined)	-	-	-	1.9µM
CCC(C)Sc1cccc(-c2nc3ccc(C)cn3c2NC2CCCCC2)c1 (centres undefined)	-	-	8.28µM	13.1µM
Cc1ccccc1-c1nnc(SCC(=O)N2CCCC2)o1	-	-	-	-
CN(C)c1ccc(CNC(=O)CC[C@H]2O[C@@H](n3cnc4c(NC(=O)c5ccccc5)ncnc43)[C@H](O)[C@@H]2O)cc1	.	-	.	.
O=C(Nc1ccc2c(c1)OCO2)C1CC(=O)N(c2ccc(F)cc2)C1 (centres undefined)	-	-	-	?
Oc1ccccc1CNc1cnc2ccccc2c1	?	-	-	-
CCCC1=Nc2cc(C(=O)NCCCOC(C)C)ccc2Sc2ccccc21	?	-	12µM	-
CCOc1ccc(S(=O)(=O)N(CC(=O)N/N=C/c2cccs2)c2ccc(C)cc2)cc1	?	-	13.1µM	?
CC(=O)OC1CCC2(C)C(CCC3C2CC(=O)C2(C)C3CC(C3CCCC3=O)C2C(C)=O)C1 (centres undefined)	-	-	.	.
Cc1ccc(C)c(NC(=O)CSc2nc(=O)n(CCN3CCOCC3)c3c2CCCC3)c1	-	-	?	?
Cc1ccc2ccc3ccc(C)nc3c2n1	0.32µM	-	0.23µM	-
COc1ccc(OCC(=O)OCC(=O)c2ccc(OC)c(F)c2)cc1	-	-	-	-
CCc1ccccc1OCC(=O)Nc1cc(S(=O)(=O)N2CCOCC2)ccc1N1CCCCC1	11µM	-	2.9µM	1µM
CC(C)(C)NC(=O)CN1CCCN(C(=O)COc2ccc(Cl)c3ccccc23)CC1	-	-	11.7µM	?
O=C(CSc1ncccn1)N1CCC(Cc2ccccc2)CC1	?	-	-	-
CCCC(O)(c1ccccc1)C(CN1CCOCC1)c1ccccc1 (centres undefined)	-	-	.	?
Cc1nc(C(=O)N/N=C/c2[nH]ncc2Br)cs1	-	-	1.7µM	1.5µM
O=C(O)c1cccc(NC(=O)c2ccc3c(c2)C(=O)N(C2CCCCC2)C3=O)c1	-	-	-	-
COc1ccc(C(=O)Nc2ccc(C3=NNC(=O)CC3C)cc2NC(=O)c2ccc(OC)cc2)cc1 (centres undefined)	10µM	-	?	?
CCNC(=O)NC(=O)COC(=O)C1CSC2(C)CCC(=O)N12 (centres undefined)	-	-	?	?
CCN(CC)C(=O)CSc1nnc(CCCCCNC(=O)OC(C)(C)C)o1	-	-	?	10.4µM
CC1CCCN(c2nc3nonc3nc2N2CCCC(C)C2)C1 (centres undefined)	-	-	10µM	-
COc1ccc(CCCNC(=O)C2(C)Cc3c(-c4ccc5c(c4)OCO5)ccnc3O2)cc1 (centres undefined)	.	-	.	.
SMILES	HCV inh	AMA1-RON2 inh	Pf growth 48h	Pf growth 96h
COC(=O)C1=C(N)Oc2cc(C)n(Cc3cccnc3)c(=O)c2C1c1ccc(OC)c(OC)c1 (centres undefined)	-	-	-	-
CSc1ncccc1C(=O)Nc1cccc(S(=O)(=O)N(C)c2ccccc2)c1	?	-	9.3µM	?
COc1cc(CCC(=O)Nc2cc(Cl)ccc2N2CCN(C)CC2)cc(OC)c1OC	?	-	12µM	.
CCOc1cccc(-c2c(C(=O)N/N=C/c3ccoc3)nnn2-c2nonc2N)c1	-	-	-	?
CCc1ccc(OC)c(S(=O)(=O)Nc2ccc(Cc3ccncc3)cc2)c1	8.9µM	-	?	-
COc1ccc(NC(=O)Cc2ccc(Cl)c(Cl)c2)cn1	-	-	-	?
CCCC[C@]12Cc3ccccc3C(O1)c1c(cc(-c3ccccc3)oc1=O)O2	.	.	0.43µM	1.5µM
CC1Oc2ccccc2N(CC(=O)N2CCCCCC2)C1=O (centres undefined)	?	-	-	-
NC1=NC(c2ccccc2C(F)(F)F)N(c2ccc(F)c(Cl)c2)C(N)=N1 (centres undefined)	-	-	1.9µM	-
COc1ccccc1N1CCN(C(=O)C(C)N(c2ccc(C)c(C)c2)S(C)(=O)=O)CC1 (centres undefined)	?	-	?	12µM
